Measured values taken from the supplement of paper PMC6279402.
Counter-ions that a name gives are not always drawn. ± gives the standard deviation of the averaged measurements.

Tested on: A549
Test: relative viability (normalised to negative control = 1, bortezomib = 0) (fraction); higher = less cytotoxic
Conditions: inflammatory serum-free RHB-A with cytokines + LPS, 5 d + 24 h CellTiter-Blue
[1] = compound 30 nM, GSK126 pretreatment: 5 uM GSK126
[2] = compound 30 nM, GSK126 pretreatment: none (vehicle)
[3] = compound 300 nM, GSK126 pretreatment: 5 uM GSK126
[4] = compound 300 nM, GSK126 pretreatment: none (vehicle)

Structure (SMILES) | relative viability [1] | relative viability [2] | relative viability [3] | relative viability [4]
CC(C)C[C@H](NC(=O)[C@H](Cc1ccccc1)NC(=O)c1cnccn1)B(O)O [Bortezomib] | 0.00425 ± 0.0011 | 0.015 ± 0.0062 | 0.00234 ± 0.0024 | 0.00262 ± 0.0014
CC(C)(C)c1cnc(CSc2cnc(NC(=O)C3CCNCC3)s2)o1 | 0.859 ± 0.1 | 0.811 ± 0.056 | -0.00432 ± 0.0019 | -0.0017 ± 0.0016
Nc1nc(Nc2ccc(S(N)(=O)=O)cc2)nn1C(=O)c1c(F)cccc1F | 0.96 ± 0.1 | 0.927 ± 0.15 | 1.12 ± 0.067 | 1.07 ± 0.099
N#Cc1c(O)c2c(-c3ccc(-c4ccccc4O)cc3)csc2[nH]c1=O | 0.86 ± 0.15 | 0.937 ± 0.13 | 0.938 ± 0.18 | 0.942 ± 0.11
Cc1nc(Nc2ncc(C(=O)Nc3c(C)cccc3Cl)s2)cc(N2CCN(CCO)CC2)n1 [Dasatinib] | 0.89 ± 0.089 | 0.882 ± 0.093 | 1.03 ± 0.077 | 0.956 ± 0.12
Cc1ccc(Nc2nccc(N(C)c3ccc4c(C)n(C)nc4c3)n2)cc1S(N)(=O)=O [Pazopanib Hydrochloride] | 0.972 ± 0.12 | 0.935 ± 0.081 | 1.11 ± 0.096 | 1.09 ± 0.12
O=C(Nc1cccc(Cl)c1)Nc1ncc(CCNc2ncnc3ccsc23)s1 [SNS-314 Mesylate] | 0.763 ± 0.13 | 0.639 ± 0.054 | 0.689 ± 0.16 | 0.505 ± 0.1
O=C(Nc1c[nH]nc1-c1nc2ccc(CN3CCOCC3)cc2[nH]1)NC1CC1 | 0.71 ± 0.039 | 0.663 ± 0.021 | 0.336 ± 0.034 | 0.279 ± 0.077
CC(C)n1nc(-c2cc3cc(O)ccc3[nH]2)c2c(N)ncnc21 | 0.686 ± 0.035 | 0.751 ± 0.032 | 0.37 ± 0.014 | 0.431 ± 0.043
COc1cc([C@@H]2c3cc4c(cc3[C@@H](O[C@@H]3O[C@@H]5CO[C@@H](C)O[C@H]5[C@H](O)[C@H]3O)[C@H]3COC(=O)[C@H]23)OCO4)cc(OC)c1O [Etoposide] | 0.938 ± 0.081 | 0.935 ± 0.037 | 0.985 ± 0.046 | 0.845 ± 0.047
O=c1cc(-c2cccc3c2Sc2ccccc2S3)oc(N2CCOCC2)c1 | 0.781 ± 0.04 | 0.845 ± 0.035 | 0.833 ± 0.044 | 0.875 ± 0.069
COc1cc(Nc2ncc3c(n2)-c2ccc(Cl)cc2C(c2c(F)cccc2OC)=NC3)ccc1C(=O)O | 0.804 ± 0.087 | 0.821 ± 0.044 | 0.523 ± 0.11 | 0.381 ± 0.048
COc1ccc2c3n(c(=NC(=O)c4cccnc4)nc2c1OC)CCN3 | 0.7 ± 0.049 | 0.75 ± 0.044 | 0.578 ± 0.14 | 0.735 ± 0.031
CCN1CCN(Cc2ccc(-c3cc4c(N[C@H](C)c5ccccc5)ncnc4[nH]3)cc2)CC1 | 0.695 ± 0.092 | 0.693 ± 0.028 | 0.446 ± 0.042 | 0.414 ± 0.068
O=C1CCC(N2C(=O)c3ccccc3C2=O)C(=O)N1 (stereo not given) | 0.862 ± 0.17 | 0.862 ± 0.13 | 0.865 ± 0.06 | 0.87 ± 0.034
CNC(=O)CN1CCC(Oc2cc3c(Nc4cccc(Cl)c4F)ncnc3cc2OC)CC1 | 0.536 ± 0.14 | 0.525 ± 0.058 | 0.346 ± 0.075 | 0.375 ± 0.024
CN(Cc1cnc2nc(N)nc(N)c2n1)c1ccc(C(=O)N[C@@H](CCC(=O)O)C(=O)O)cc1 [Methotrexate hydrate; Methotrexate] | 0.813 ± 0.055 | 0.84 ± 0.052 | 0.797 ± 0.17 | 0.947 ± 0.086
O=C(c1ccc(/C=C/c2n[nH]c3ccccc23)cc1)N1CCNCC1 | 0.843 ± 0.022 | 0.862 ± 0.046 | 0.957 ± 0.065 | 1.04 ± 0.091
Nc1cccc2c1CN(C1CCC(=O)NC1=O)C2=O (stereo not given) [Lenalidomide] | 0.854 ± 0.11 | 0.789 ± 0.061 | 0.882 ± 0.059 | 0.82 ± 0.035
Cn1cc(-c2ccc3nnc(Sc4ccc5ncccc5c4)n3n2)cn1 | 0.807 ± 0.056 | 0.846 ± 0.079 | 0.859 ± 0.033 | 0.903 ± 0.02
Cc1cn(-c2cc(NC(=O)c3ccc(C)c(Nc4nccc(-c5cccnc5)n4)c3)cc(C(F)(F)F)c2)cn1 [Nilotinib] | 1.02 ± 0.13 | 0.993 ± 0.089 | 1.14 ± 0.17 | 1.07 ± 0.069
NC1(c2ccc(-c3nc4ccn5c(=O)[nH]nc5c4cc3-c3ccccc3)cc2)CCC1 | 0.679 ± 0.074 | 0.691 ± 0.063 | 0.387 ± 0.011 | 0.522 ± 0.067
CC[C@]1(O)C[C@H]2CN(CCc3c([nH]c4ccccc34)[C@@](C(=O)OC)(c3cc4c(cc3OC)N(C=O)[C@H]3[C@@](O)(C(=O)OC)[C@H](OC(C)=O)[C@]5(CC)C=CCN6CC[C@]43[C@@H]65)C2)C1 [Vincristine sulfate] | 0.453 ± 0.072 | 0.289 ± 0.031 | 0.388 ± 0.035 | 0.303 ± 0.014
C[C@@H](CN1CC(=O)NC(=O)C1)N1CC(=O)NC(=O)C1 [Dexrazoxone; Dexrazoxane] | 0.828 ± 0.054 | 0.832 ± 0.093 | 0.859 ± 0.048 | 0.908 ± 0.13
Clc1ccc(C2(c3ccc(-c4cn[nH]c4)cc3)CCNCC2)cc1 | 0.706 ± 0.086 | 0.77 ± 0.055 | 0.734 ± 0.044 | 0.854 ± 0.012
COc1cc2nccc(Oc3ccc(NC(=O)Nc4ccc(F)cc4F)c(F)c3)c2cc1OC | 0.86 ± 0.097 | 0.832 ± 0.051 | 0.916 ± 0.12 | 1.01 ± 0.075
COc1cccc(-c2cc(=O)c3ccccc3o2)c1N | 0.734 ± 0.07 | 0.794 ± 0.057 | 0.726 ± 0.19 | 0.825 ± 0.078
Clc1ccc(C(c2ccccc2Cl)C(Cl)Cl)cc1 (stereo not given) | 0.827 ± 0.1 | 0.804 ± 0.093 | 0.832 ± 0.16 | 0.983 ± 0.12
Cc1cnc(Nc2ccc(N3CCN(C)CC3)cc2)nc1Nc1cccc(S(=O)(=O)NC(C)(C)C)c1 | 1.22 ± 0.15 | 1.2 ± 0.08 | 1.2 ± 0.023 | 1.27 ± 0.053
C[C@]12CC[C@H](O)CC1=CC[C@@H]1[C@@H]2CC[C@]2(C)C(c3cccnc3)=CC[C@@H]12 [Abiraterone] | 0.893 ± 0.12 | 0.869 ± 0.13 | 0.937 ± 0.15 | 1.03 ± 0.098
